Assay results as given in ChEMBL document CHEMBL1157539, “Thousands of chemical starting points for antimalarial lead identification” (Nature, 2010).

These molecules were tested on HepG2 (assay: GSK_TCMDC: Percent inhibition of human HepG2 cell line. Test compounds present at 10uM.).
Assay type: functional

Compound | Inhibition [%]
Cc1ccccc1NC(=O)C1CSCN1C(=O)OCc1ccccc1 (centres undefined) | 8
Cn1cncc1-c1ccc2ncnc(Nc3ccc4c(cnn4Cc4ccccc4)c3)c2c1 | 1
CCC(Cc1ccccc1)c1cc(O)c(Cc2ccc(-c3ccccc3)cc2)c(=O)o1 (centres undefined) | 3
Cl.O=C(NCCCCN1CCC(O)(c2ccc3c(c2)OCO3)CC1)c1ccc(NC(=O)c2ccc(Cl)cc2)cc1 | 15
